PostGolgi ctrl – growth of the yeast control strain, post-Golgi counter-screen; efflux-deficient yeast background strain, growth absorbance A615, 16 h; 98,000 compounds, 5% hits; inhibition, % at 10 µM; AID 738
CYP2C19 activ – increases human CYP2C19 enzyme activity. P33261. recombinant CYP2C19, luciferin-H EGE luminescence; stronger effect = higher value; 0 = fully inhibited enzyme, 1 = untreated enzyme. activation factor at 5 µM. 96,000 tested, under 10 active;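 active = activation factor of at least 2 at 5 µM in the primary screen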;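 note: 0 = wells with 2.5 mM tranylcypromine and 1 = vehicle-only wells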
CYP2C9 activ – activators of human CYP2C9; P11712; recombinant CYP2C9, luciferin-H conversion, luminescence; stronger effect = higher value; factor 1 = untreated enzyme, 0 = blocked; activation factor at 5 µM; 96,000 compounds, 1.4% hits; AID 1024;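 active = activation factor of 2 or more for CYP2C9 at a 5 µM dose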;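 note: 0 = sulfaphenazole-blocked wells and 1 = vehicle-only wells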
Target sequence (P11712 whole entry, looked up): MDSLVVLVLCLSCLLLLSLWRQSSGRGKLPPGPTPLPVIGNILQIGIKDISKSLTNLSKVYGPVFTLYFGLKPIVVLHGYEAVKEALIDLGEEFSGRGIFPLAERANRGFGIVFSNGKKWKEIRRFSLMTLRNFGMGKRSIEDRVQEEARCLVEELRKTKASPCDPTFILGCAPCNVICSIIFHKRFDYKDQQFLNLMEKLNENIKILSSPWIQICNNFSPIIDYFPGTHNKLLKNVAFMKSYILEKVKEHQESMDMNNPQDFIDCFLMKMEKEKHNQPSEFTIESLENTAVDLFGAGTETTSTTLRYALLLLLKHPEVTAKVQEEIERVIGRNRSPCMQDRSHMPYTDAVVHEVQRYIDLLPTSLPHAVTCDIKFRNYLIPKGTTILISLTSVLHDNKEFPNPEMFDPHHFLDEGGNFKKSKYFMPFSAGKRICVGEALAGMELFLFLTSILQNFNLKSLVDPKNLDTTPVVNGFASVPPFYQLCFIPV
CYP2C19 inhib – blocks human cytochrome P450 2C19 | P33261 | CYP2C19 Supersomes, luciferin-H EGE luminescence, 30 min | inhibition, % at 5 µM | 96,000 compounds, 21% hits | AID 778;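 active = CYP2C19 inhibition above a set limit at 5 µM in the primary screen, cut at about 50% in these data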;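 note: plate controls were negative control wells for no effect and 2.5 mM tranylcypromine positive control for full effect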
PostGolgi yeast – growth inhibition of a yeast mutant, post-Golgi transport screen; post-Golgi transport phenotypic cell assay; inhibition, % at 10 µM; 98,000 compounds, 0.9% hits;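 note: yeast cells grown in 1536-well plates; yeast grown about 18 h at 30C before absorbance read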
CYP2C9 inh – inhibitors of human CYP2C9; P11712; AID 777; 96,000 compounds, 20% hits; CYP2C9 Supersomes, luciferin-H conversion, luminescence; inhibition, % at 5 µM;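 active = blocking of liver enzyme CYP2C9 beyond about 50% at 5 µM, limit read from the data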
The depositor's hits bear a star; . = no result shown. Only some compounds are listed: those with a hit (about 32% of all), similar ones and a draw of the others. Cut-off read from the data, not from the text of the source, unless noted: active = inhibition above about 30%; inactive = the rest.

SMILES	PostGolgi ctrl	CYP2C19 activ	CYP2C9 activ	CYP2C19 inhib	PostGolgi yeast	CYP2C9 inh
OC(CSc1c(Cl)cccc1Cl)CN1CCN(c2ccc(F)cc2)CC1 (stereo not given)	37*	0.6	1.2	36	20	-16
Cn1c(Cn2c(=O)sc3ccccc32)nnc1SCC(=O)N1CCc2ccccc21	-2	.	.	.	0	.
COCCCNC(=O)CN1C(=O)CSc2ncccc21	-4	0.7	1.1	30	-1	-5
Cc1cccc(Cn2c(N3CCCCC3C)nc3c2c(=O)[nH]c(=O)n3C)c1 (stereo not given)	31*	.	.	.	1	.
CC(C)CCn1c(CN2CCN(Cc3ccccc3)CC2)nc2c1c(=O)[nH]c(=O)n2C	-1	0.9	0.8	14	2	25
CN1CC(=O)N(CC(=O)Nc2ccc(F)cc2)c2ccccc2C1=O	-6	1	1	4	-6	4
CCOc1ccc(NC(=O)NCCCn2c(C)nc3cc(C)c(C)cc32)cc1	1	0.6	0.2	35	6	81*
Cc1cc(C)n(CC(O)COc2ccccc2)n1 (stereo not given)	3	0.6	0.7	38	1	32
CCn1c(=O)cc(SCC(=O)N2CCN(c3ccccn3)CC2)c2ccccc21	1	0.3	0.5	72*	0	51*
Cc1ccc(CN2C(=O)CCC2C(=O)NCCN(CC(C)C)CC(C)C)cc1 (stereo not given)	7	0.9	0.7	8	17	27
CCCCOC(=O)C(C)Nc1n[nH]c(=S)[nH]c1=O (stereo not given)	10	0.7	0.2	26	-6	79*
O=C(Oc1ccc(C(=S)N2CCOCC2)cc1Br)c1cc(Cl)ccc1Cl	20	1	2.4*	4	1	-137
Cc1ccc(CCNC(=O)C23CN(Cc4ccccc4)CC2C(c2ccc([N+](=O)[O-])cc2)=NO3)cc1 (stereo not given)	10	0.7	1	34	3	3
Cn1c(=O)c2c(nc(NCc3ccco3)n2CC(O)COc2ccccc2)n(C)c1=O (stereo not given)	40*	0.8	0.5	24	-1	47
Cc1cc(C(=O)NCc2cc(C)n(C)n2)sc1-c1ccccc1	5	0.4	0.9	59*	10	9
COC(=O)Cn1c(C)c(C(C)=O)c(C(C)=O)c1C	-4	1.1	1.2	-11	-1	-15
N#Cc1c(C(F)(F)F)cc(-c2ccc(Cl)c(Cl)c2)nc1SCCN1CCOCC1	12	1.1	1	-14	1	-4
CN(C)S(=O)(=O)c1ccc(S(=O)(=O)N2CCCC2)cc1	2	0.4	1	62*	4	1
CCCn1nnc(NC(=O)c2cccc(Cl)c2)n1	8	.	.	.	-2	.
CCC(C)C(=O)N1CCc2cc(-c3csc(N)n3)ccc21 (stereo not given)	3	0.2	0.3	78*	0	70*
COC(=O)c1sccc1NS(=O)(=O)c1ccc(OC)cc1	18	0.6	1	37	3	0
CCCCOC(=O)C(C)c1c(C)[nH]c(=S)[nH]c1=O (stereo not given)	-2	0.9	0.9	8	-1	6
CCOCCCNc1nc2c(c(=O)[nH]c(=O)n2C)n1CCCc1ccccc1	29	0.9	0.8	14	8	25
O=S(=O)(c1ccc(Br)s1)N1CCN(Cc2ccc3c(c2)OCO3)CC1	26	0.1	0	89*	2	97*
O=C(CSc1nc2ccccc2c(=O)n1NC(=O)Cc1ccccc1)NCc1ccccc1Cl	7	0.1	0.1	90*	12	94*
SMILES	PostGolgi ctrl	CYP2C19 activ	CYP2C9 activ	CYP2C19 inhib	PostGolgi yeast	CYP2C9 inh
N#Cc1c2c(c(NCCN3CCOCC3)n3c1nc1ccccc13)CCCC2	0	0.5	0.1	53*	9	86*
CCCCN(C(=O)Nc1ccc(OCC)cc1)C1CCN(C(C)=O)CC1	13	0.8	0.9	16	-18	11
CCC1CCCCN1C(=O)CSc1nc2ccsc2c(=O)n1Cc1ccccc1 (stereo not given)	20	0.5	0.3	50*	3	70*
COc1ccc(OC)c(NC(=O)Cc2nn(C)c(=O)c3ccccc23)c1	-7	.	.	.	-1	.
CCCS(=O)(=O)N1CCC(C(=O)c2cccc(C(F)(F)F)c2)CC1	8	0.6	1.1	38	-9	-8
CCCNC(=S)N1CCC(NC(=O)C2CCCCC2)CC1	12	1.2	1.3	-18	3	-26
CCCCC(OC(=O)c1cc2occc2n1C)C(=O)NCC1CCCO1 (stereo not given)	21	0.5	0.5	46	-3	49
O=C(CCn1cnc2ccccc2c1=O)Nc1cccc(Cl)c1	3	0.5	0.7	45	8	27
O=C(CSc1nnc2scc(-c3ccccc3)n12)Nc1ccc2c(c1)OCCO2	37*	0.6	0.5	35	1	53*
O=C(Oc1ccc2c(=O)c(Cl)coc2c1)c1cccnc1	13	1.1	1.2	-6	10	-25
CCCCN1CNC(=S)N(c2cc(C)ccc2C)C1	2	0.3	0.9	72*	0	9
COc1ccc(-c2cc(C(=O)N3CCc4ccccc4C3)no2)cc1OC	20	0.7	0.7	28	-3	28
Cc1onc(-c2ccccc2Cl)c1C(=O)N1CCc2ccccc21	34*	0.3	0.7	69*	-2	34
O=C(CSCc1cccc(CSCC(=O)Nc2ccccc2)n1)Nc1ccccc1	-4	0.5	0.4	53*	3	65*
COC(=O)CN(c1cc(C(F)(F)F)ccc1Cl)S(C)(=O)=O	5	0.4	1	56*	0	2
CC(C)CCn1c(=O)c2ccccc2c2ccccc2c1=O	22	0.1	0.2	86*	3	80*
Cc1ccc(-c2csc3ncnc(Sc4nnc(CN5CCCCCC5=O)o4)c23)cc1	20	0.5	0.2	52*	-5	83*
COc1ccc(C2CC(c3c(Cl)cccc3Cl)n3nc(N)nc3N2)cc1 (stereo not given)	16	0.4	1.1	62*	-1	-5
CC(C)OC(=O)C1=C(N)N2C(=O)CSC2=C(C(=O)OC(C)C)C1	5	0.6	0.9	36	8	12
O=C1CC(c2cc3c(cc2Br)OCO3)C2=C(CCCC2=O)N1 (stereo not given)	7	0.8	0.8	16	4	16
CCOC(=O)CSc1cc(=O)n(C)c2cc(Cl)ccc12	-1	0.4	0.5	64*	4	51*
Cc1ccccc1NC(=O)NCCCN1CCN(c2ccccc2)CC1	2	0.9	0.6	8	-9	39
COc1ccc(NC(=O)c2c(-c3ccccc3Cl)noc2C)c(OC)c1	23	0.4	0.5	59*	-3	49
CCc1nc(NCCN2CCOCC2)c(C#N)c2c1CCCC2	2	0.3	0.9	69*	3	10
